In the library only some 19% were active in any assay of this set; here they are far more common.
HT1080 IDH1KD tx = HT-1080 IDH1 knockdown cell toxicity (counter line) | HT-1080 IDH1 knockdown viability, ATP luminescence, 48 h | Potency, µM (doses to about 46.1 µM), hits mostly cytotoxic | 360,000 tested, 2% active | AID 686971
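% activity derives from luminescence (CellTiter-Glo), normalised to DMSO and no-cell wells. HT-1080-IDH1KD cells, 750/well, had 48 h compound exposure at 37 °C.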
IL1B secr inh = blocks inflammasome-driven IL-1 beta release; THP-1 LPS/ATP IL-1B secretion, AlphaLISA, 16 h; active compounds read low; activity change, % at 57.5 µM; 360,000 tested, 4.7% active; AID 743279; in the data active = activity change below about -50%; inconclusive = mostly about -30% to -49%
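Secreted IL-1B measured by AlphaLISA bead assay after 16 h compound exposure of THP-1 cells; compounds (final up to 57.5 uM) added 1 h before LPS (250 ng/mL) and ATP (1.25 mM) stimulation; lower signal means less secretion.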
TDP1 cell CPT = DT40-hTDP1 cell growth loss with CPT; Potency, µM (highest dose often 46.2 µM), most hits filed as inhibitors; 420,000 tested, 12% active; chicken DT40 Tdp1-/-;hTDP1 cells + 20 nM CPT, ATP luminescence, 48 h; AID 686979; note: nearly all actives have a fitted effect of over 55% in size
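Cell growth measured by CellTiter-Glo luminescence after a minimum 48 h, 37 C compound exposure with 20 nM CPT in Tdp1-knockout DT40 cells stably expressing hTDP1, seeded 400/well; qHTS titration format.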
uPA surface inh = inhibitors of cell surface uPA generation. AID 540303. cell surface uPA generation assay, qHTS. Potency, µM (titrated, usually from 38.3 µM), actives largely listed as inhibitors. 330,000 tested, 0.31% active; active = well fitted inhibition curve with a large enough effect; inconclusive = small, poorly fitted or top-dose-only effect; inactive = no such curve, though single readings can be large or run the other way; tested in mouse RAW 264.7 cells; note: nearly all actives have a fitted effect of over 55% in size
HT1080-NT tox = kills 2HG-producing HT-1080-NT fibrosarcoma cells. HT-1080-NT fibrosarcoma viability, CellTiter-Glo ATP luminescence, 48 h. Potency, µM (top dose mostly 46.1 µM), actives largely listed as cytotoxic. 360,000 tested, 1.6% active. AID 686970;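 note: NT is the 2HG producing partner of a matched IDH1 knockdown line; nearly all actives have a fitted effect of over 55% in size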
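750 cells/well, RPMI + 5% FBS; 2 h settle, compound pin-transfer, 48 h at 37 degrees C. CellTiter-Glo 10 min RT, luminescence. Normalized to DMSO and media-only wells.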
DT40 TDP1 no CPT = qHTS for Inhibitors of human tyrosyl-DNA phosphodiesterase 1 (TDP1): qHTS in cells in absence of CPT | DT40 Tdp1-/- hTDP1 cells, no CPT, ATP luminescence, 48 h | Potency, µM (highest dose often 46.2 µM), most hits filed as inhibitors | 420,000 tested, 15% active | AID 686978, 2013; note: nearly all actives have a fitted effect of over 55% in size
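Growth kinetics read by CellTiter-Glo luminescence after ≥48 hr at 37 °C. Cells: DT40 Tdp1-/- stably carrying human TDP1, 400 per well, compound exposure in the absence of CPT (DMSO vehicle).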
A number is an active result; . = inactive; ? = inconclusive; / = no result given; [ ] = remark or other dose. Unless noted, calls come from the whole dose curve; as a rule, active = well fitted curve in the direction sought with a large enough effect; inconclusive = small, poorly fitted or top-dose-only effect, or another doubt; inactive = no such curve, though single readings can be large; an effect the other way counts as inactive or inconclusive.

SMILES | HT1080 IDH1KD tx | IL1B secr inh | TDP1 cell CPT | uPA surface inh | HT1080-NT tox | DT40 TDP1 no CPT
COc1ccc(NC(=O)C/C(C)=N/NC(=O)c2ccccn2)c(OC)c1 | . | . | . | . | . | .
Cc1cccc(-n2c(SCC(=O)NCC3CCCO3)nc3ccccc3c2=O)c1C (stereo not drawn) | . | . | 14.6µM | ? | . | 23.1µM
c1ccc(CN2CCN(c3ncccn3)CC2)cc1 | . | . | . | . | . | .
CCN(C(=O)c1cc2c(C)nc3ccccc3c2o1)c1cc(Cl)ccc1OC | ? | . | 5.17µM | . | ? | 4.61µM
Cc1nn(Cc2ccc(F)cc2)c2sc(C(=O)Nc3nccs3)cc12 | . | . | . | . | . | .
COCCn1c(N)c(S(=O)(=O)c2cccs2)c2nc3ccccc3nc21 | .[9.24 µM] | . | . | . | . | .
O=C(CC1N=C2c3ccccc3N=C(SCc3ccccc3F)N2C1=O)NCCc1ccccc1 (stereo not drawn) | / | / | 20.6µM | / | / | 20.6µM
COc1ccc(-n2c(C)cc(/C=C3\SC(=S)N(Cc4ccco4)C3=O)c2C)cc1 | . | . | ? | . | . | ?
CN(C)C(=O)c1sccc1Oc1ccc(F)cc1[N+](=O)[O-] | . | . | . | . | . | .
COC(=O)c1sc(-c2ccc(C(C)(C)C)cc2)cc1NC(=O)CSCC(=O)O | . | . | ? | . | . | ?
CCc1nnc(NC(=O)CSc2nc3c([nH]c4ccccc43)c(=O)n2-c2ccc(Cl)cc2)s1 | / | / | . | / | / | .
O=C(NCc1ccc(F)cc1)c1ccc(CS(=O)(=O)c2ccc(Cl)cc2)o1 | / | / | ? | / | / | 16.4µM
COc1ccc(S(=O)(=O)N2CCOCC2)cc1NC(=O)c1ccc(S(=O)(=O)N(C)c2ccccc2OC)cc1 | . | . | ? | . | . | ?
Cc1csc2c(NCCCN3CCOCC3)ncnc12 | . | . | . | . | . | .
COc1cc2cnc(-c3ccccc3)c(C(=O)c3ccc(F)cc3)c2cc1OC | . | . | 18µM | ? | . | 23µM
CC(C)c1ccc2oc(=O)cc(CN3CCCCC3)c2c1 | . | . | 29.1µM | . | . | 23.1µM
CN1CCN(c2nc3c(c(=O)[nH]c(=O)n3C)n2Cc2ccc(Cl)cc2)CC1 | . | ? | . | . | . | .
Cc1ccc2c(C)c(C(=O)N3CCN(Cc4ccc5c(c4)OCO5)CC3)oc2c1C | . | -78 | ? | . | . | ?
O=C(Nc1ccn(CCCN(CCCn2ccc(NC(=O)OCc3ccccc3)nc2=O)CCc2cc3ccccc3[nH]2)c(=O)n1)OCc1ccccc1 | 18.4µM | . | ? | . | ? | ?
C=CC[C@H](CC(=O)N(CCO)Cc1ccccc1)C(=O)N[C@@H](C)COC(=O)[C@H](CC=C)CC(=O)OC(C)(C)C | . | . | ? | . | . | ?
CC(=O)Nc1ccc(Nc2nc(C)c([N+](=O)[O-])c(Nc3ccc(NC(C)=O)cc3)n2)cc1 | . | . | ? | . | . | 6.5µM
CCC(=O)N1c2ccccc2CC1C(=O)NCCN1CCN(c2cc(Cl)ccc2C)CC1 (stereo not drawn) | / | / | 21µM | / | / | ?
Cc1cc(C(=O)NCc2nnc3n2CCN(Cc2ccc(C)c(C)c2)CC3)c(C)o1 | / | / | .[9.04 µM] | / | / | .
COc1ccc(CN(C)C(=O)c2ccc(OCC(=O)Nc3cccc(C(F)(F)F)c3)c(OC)c2)c(OC)c1 | . | -76.9 | ? | . | ? | ?
O=C(Nc1ccccc1)C1=C(O)CC(c2ccc(Cl)cc2)N2CCN=C12 (stereo not drawn) | . | . | ? | . | . | 18.4µM
SMILES | HT1080 IDH1KD tx | IL1B secr inh | TDP1 cell CPT | uPA surface inh | HT1080-NT tox | DT40 TDP1 no CPT
S=c1[nH]nc(-c2ccc(Br)cc2)n1Cc1ccccc1 | . | . | ? | . | . | ?
CC(C)CNC(=S)N1CCC(C(=O)c2ccc3c(c2)OCCO3)CC1 | . | . | ? | . | . | 23.1µM
COc1ccccc1-c1nnc(SCc2nc3ccccc3s2)n1C | . | . | . | / | . | .
COc1ccc(-c2nc3cnc(N(C)C)nc3n(CCC#N)c2=O)cc1 | / | / | . | / | / | .
COc1cc(C(=O)OC2CCOC2=O)cc(Cl)c1OC (stereo not drawn) | . | . | . | . | . | .
O=S1(=O)CCC(NC(=S)N2CCOCC2)C1 (stereo not drawn) | . | . | . | . | . | .
COc1ccc(S(=O)(=O)N2CCCCC2)cc1NC(=O)c1ccc2c(c1)OCO2 | . | . | ? | . | . | 15µM
